The full list was thinned out, with hits kept by preference.
RmlC RmlD mix: inhibitors of RmlC and RmlD coupled enzymes; RmlC/RmlD coupled enzyme inhibition, 384-well mixture HTS; inhibition, % at 5.5 µM; actives 0.39% (n = 110,000); in the data active means inhibition above about 30%, passing the limit was not always enough
HIV RNase H inh: inhibitors of HIV-1 reverse transcriptase RNase H | P04585 | RT-RNase H RNA/DNA duplex cleavage, fluorescence | inhibition, % at 10 µM | actives 1.9% (n = 65,000); in the data active means inhibition above about 50%
Hits are given with their value; - = inactive; . = no result shown; + = active, no number.

SMILES	RmlC RmlD mix	HIV RNase H inh
C#C[C@]1(O)CC[C@H]2[C@@H]3CCC4=C(CCC(=O)C4)[C@H]3CC[C@@]21C	-	.
CC(=O)c1sc(N)c(C(=O)OC(C)C)c1C	-	.
COC(=O)c1c(C)[nH]c(C(=O)C(C)Sc2nnc(-c3cc(OC)c(OC)c(OC)c3)o2)c1C (stereo unspecified)	-	-
CCCOc1ccc(N2C(=O)C3ON(c4ccccc4)C(c4ccc(O)c(OC)c4)C3C2=O)cc1 (stereo unspecified)	.	56
Cc1ccc(N2CCN(C(=O)c3ccccc3NC(=O)/C=C\C(=O)O)CC2)cc1	-	.
COC(=O)c1c(NC(=O)c2ccco2)sc(C(=O)Nc2ccc(F)cc2)c1C	-	56
COCCCn1c2nc3ccccc3nc2c2c(=O)n(Cc3ccccc3Cl)cnc21	75	-
CCc1nnc(NC(=O)CSc2nc3c(cc2C#N)CCCC3)s1	37	-
Cc1ccc2[nH]c3c(=O)n(CCN4CCOCC4)cnc3c2c1	-	.
Cc1onc(-c2c(Cl)cccc2Cl)c1C(=O)NCCc1ccc(S(N)(=O)=O)cc1	-	.
CCC(SC1=N/C(=C/c2ccccc2OC)C(=O)N1c1ccccc1)C(=O)Nc1cc(C)on1 (stereo unspecified)	-	.
C=CCn1c(Cc2c[nH]c3ccccc23)nnc1SCC(=O)NCc1ccccc1	-	.
Cc1ccc(-n2nnc(-c3ccnc4ccccc34)n2)cc1	-	.
COc1cc(-c2nn3c(-c4ccccc4)nnc3s2)cc(OC)c1OC	-	-
CN1C(=O)/C(=C/c2cn(CC(=O)N3CCCCC3)c3ccccc23)c2ccccc21	-	.
CCOCCCn1c(=NC(C)=O)c(C(=O)OCC)cc2c(=O)n3ccccc3nc21	67	-
CCC(C)C(NC(=O)C1CCC(C)CC1)C(=O)Nc1cc(OC)ccc1OC (stereo unspecified)	-	.
C=CCOC(=O)C1=C(C)OC(N)=C(C#N)C1c1ccccc1F (stereo unspecified)	-	-
Cc1ccc(C)c(OCC(=O)Nc2nonc2NC(=O)COc2cc(C)ccc2C)c1	-	73
O=C(NC1CCS(=O)(=O)C1)c1ccccc1C(=O)c1ccccc1 (stereo unspecified)	-	-
CCCc1cc(=O)oc2c3c(c4c(c12)OC(C)(C)C=C4)OC(C)C(C)C3O (stereo unspecified)	-	.
COCCN(C(=O)CSc1nnc(Nc2ccccc2F)s1)c1c(N)n(Cc2ccccc2)c(=O)[nH]c1=O	-	.
c1ccc(Cc2nnc3sc(C4COc5ccccc5O4)nn23)cc1 (stereo unspecified)	-	70
COc1nc(-c2ccc(Cl)cc2)ccc1-c1noc(-c2ccco2)n1	-	50
COc1ccc(S(=O)(=O)Nc2ccccc2C(F)(F)F)cc1	-	-
SMILES	RmlC RmlD mix	HIV RNase H inh
COc1ccc(N2CCn3c2nc2c3c(=O)n(CCCc3ccccc3)c(=O)n2C)cc1	.	60
CCCCn1c(O)c(C=NC2CCCCC2N)c(=O)[nH]c1=O (stereo unspecified)	-	-
N#Cc1cc([N+](=O)[O-])cnc1NCC(O)CO (stereo unspecified)	-	.
CCN1CCN(CC(=O)Nc2cccc(C)c2C)C(=O)C1=O	-	-
Cc1cc(C)c2c(n1)nn1c(N3CCN(Cc4ccccc4)CC3)cc(C)nc21	.	-
CCc1nnc(NCC(=O)N2CCc3ccccc32)s1	-	55
CCC1S/C(=N/C(=O)NC2CCCCC2)NC1=O (stereo unspecified)	-	.
COc1cccc(-c2nc(-c3ccc(NC(=O)c4cccnc4)cc3)no2)c1	-	-
COC(=O)c1ccc(NC(=O)c2cccc(Cl)c2)o1	-	.
O=C(NCc1cccc(Br)c1)C1CC(c2ccccc2[N+](=O)[O-])=NO1 (stereo unspecified)	-	.
Cc1nc(Nc2cccc(C(F)(F)F)c2)nc2c1C(=O)CC(C)C2 (stereo unspecified)	-	51
Cc1ccn(C(=O)c2cc3cc(Cl)ccc3oc2=O)n1	-	.
CCc1cccc(NC(=O)CN(c2ccc(OC)cc2)S(=O)(=O)c2c(C)n[nH]c2C)c1	-	-
CSc1nc(-c2ccco2)nn1C(=O)c1ccco1	-	-
O=C(O)C(O)c1ccccc1 (stereo unspecified)	-	.
COc1ccccc1C1c2c(oc3ccc(Cl)cc3c2=O)C(=O)N1c1cc(C)on1 (stereo unspecified)	.	51
CC1(C)CC(=O)C=C(c2cccnc2)C1	-	.
CC(=O)Nc1nc2n(n1)C(c1ccccc1)C=C(c1ccccc1)N2 (stereo unspecified)	-	-
CN1CCc2c(sc3c2C(=O)NC(c2ccco2)N3)C1 (stereo unspecified)	-	-
COc1cccc(C(=O)Nc2ccccc2N2CCOCC2)c1	-	-
O=C(O)c1cccc(N2CCCC2)c1	-	-
CCSc1nnc(NC(=O)c2csc3c2CCC(C)C3)s1 (stereo unspecified)	-	58
Cc1cc(C)c(NC(=O)COc2ccccc2C(=O)Nc2ccc3c(c2)oc2ccccc23)c(C)c1	+	.
CCc1cc(=O)oc2c(CN3CCCC3)c(O)c(Cl)cc12	90	-
CCc1cc(=O)oc2c(C)c(O)c(CN3CCCCC3)cc12	93	-
SMILES	RmlC RmlD mix	HIV RNase H inh
CCOC(=O)c1cc2c(=O)n3ccccc3nc2n(Cc2ccccc2)c1=N	31	-
COC(=O)c1nn2c(C(F)(F)F)cc(-c3ccc(Br)o3)nc2c1Br	-	64
COc1ccc(Cn2nnnc2C(c2cc3cc(C)ccc3[nH]c2=O)N2CCOCC2)cc1 (stereo unspecified)	-	-
CC1=CC2=NC(=O)CC(C)(C(=O)N(CC(=O)NC(C)(C)C)C3CCCC3)N2C=C1 (stereo unspecified)	-	-
O=C(Nc1nnc(CC(=O)N2CCOCC2)s1)c1cccs1	-	-
Cc1ccc(C)c(S(=O)(=O)NCc2ccc(C(=O)N3CCC(Cc4ccccc4)CC3)cc2)c1	-	.
COc1ccc(N2CCN(C(c3ccccc3OC)c3nnnn3Cc3ccco3)CC2)cc1 (stereo unspecified)	-	51
CC(C)[C@@]1(NC(=O)[C@@H]2C=C3c4cccc5[nH]cc(c45)C[C@H]3N(C)C2)O[C@@]2(O)[C@@H]3CCCN3C(=O)[C@H](Cc3ccccc3)N2C1=O	.	55
Cn1c(=O)c2c(SCC(=O)NCC3CCCO3)nc(-c3cccs3)nc2n(C)c1=O (stereo unspecified)	.	-
Cc1cc(=O)oc2cc(OCC(=O)OCC(=O)NCc3ccc4c(c3)OCO4)ccc12	37	-
Cc1ccccc1Cn1c(=O)n(Cc2ccco2)c(=O)c2ccccc21	-	-
Clc1ccc2nc3ccccn3c2c1	39	-
CCc1ccccc1NC(=O)CSc1nc2c(c(-c3ccco3)c1C#N)CCCC2	-	-
CC(=O)Nc1c(C(=O)O)oc2ccccc12	-	56
O=C(CCc1ccc(S(=O)(=O)N2CCOCC2)cc1)N1CCN(Cc2ccc3c(c2)OCO3)CC1	-	.
Cc1cc(NC(=O)CSc2nc3ccccc3s2)no1	-	.
Cc1ccc(Cn2c(C(C)Nc3nc(-c4ccc(F)cc4)cs3)nc3cc(C(F)(F)F)ccc32)cc1 (stereo unspecified)	-	.
c1ccc(-c2cnc(-c3cccnc3)o2)cc1	-	-
COc1ccc(N2CCN(c3ncnc4c3cnn4-c3ccc(C)cc3C)CC2)cc1	-	-
c1ccc2sc(N3CCOCC3)nc2c1	-	.
